Reference: PubChem BioAssay (Tox21)
Values without a mark were called inactive. Records with an inconclusive call do not appear. Entries that show only a call come without a potency. Activity calls are given as the source filed them. Unless noted, calls follow the shape of the full dose curve.

Tests used:
[1] = qHTS assay to identify small molecule antagonists of the sonic hedgehog signaling (Shh) pathway (AID 1259369); also: nearly all actives have a fitted effect of over 45% in size; also: potency is read from the fitted curve at half-maximal effect
Summary of the method: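 Read-out is luminescence from a firefly luciferase gene controlled by the Gli1 response element, in 3T3Gli1-Luc cells pre-incubated 4hr then exposed to compounds and conditioned medium for 24hr.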

[2] = biological target: Estrogen receptor beta (Homo sapiens) (UniProt Q92731); experiment: qHTS assay to identify small molecule agonists of the estrogen receptor beta (ER-beta) signaling pathway (AID 1259377; active = well fitted activation curve with a large enough effect in the signal ratio in the repeat runs, not every such curve was filed as active; the % refers to the signal ratio; also: potency is read from the fitted curve at half-maximal effect)
Summary of the method: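 Reporter cells (HEK293T, ER-beta-UAS-bla) receive compounds or DMSO after a 6 hr pre-incubation. They then incubate 16 hr at 37C/5% CO2, and fluorescence from LiveBLAzer B/G substrate is measured after 2 hours at room temperature.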

[3] = biological target: Estrogen receptor beta (Homo sapiens) (UniProt Q92731); experiment: qHTS assay to identify small molecule antagonists of the estrogen receptor beta (ER-beta) signaling pathway (AID 1259378; active = well fitted inhibition curve with a large enough effect in the signal ratio in the repeat runs, not every such curve was filed as active; the % refers to the signal ratio; also: potency is read from the fitted curve at half-maximal effect)
Summary of the method: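 Antagonist mode: compounds added to beta-lactamase reporter HEK293T ER-beta-UAS cells stimulated with E2 (1nM final), 16 hr at 37C. LiveBLAzer B/G FRET substrate, 2 hours room temperature, fluorescence read-out.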

[4] = qHTS assay to identify small molecule agonists of the androgen receptor (AR) signaling pathway in the presence of an antagonist - cell viability counter screen (AID 1259379; active = well fitted curve in the direction sought with a large enough effect in the repeat runs; an effect the other way counts as inactive or inconclusive; also: nearly all actives have a fitted effect of over 25% in size; also: potency is read from the fitted curve at half-maximal effect)
Summary of the method: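 Each compound was tested at 15 concentrations on MDA-kb2 cells in the presence of 3.0uM nilutamide. Viability was measured by CellTiter-Fluor fluorescence after a 16 hr incubation at 37C in a CO2-free atmosphere.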

[5] = qHTS assay to identify small molecule agonists of the estrogen receptor beta (ER-beta) signaling pathway - cell viability counter screen (AID 1259380; active = well fitted curve in the direction sought with a large enough effect in the repeat runs; an effect the other way counts as inactive or inconclusive; also: nearly all actives have a fitted effect of over 30% in size; also: potency is read from the fitted curve at half-maximal effect)
Summary of the method: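 Compounds dissolved in DMSO were pin-transferred onto ER-beta-UAS-bla HEK293T cells that had settled 6 hr, and exposure ran 16 hr at 37C. Following the reporter read, CellTiter-Glo luminescence after 30 min at room temperature indicated cytotoxicity.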

[6] = biological target: Androgen receptor (Homo sapiens) (UniProt P10275); experiment: qHTS assay to identify small molecule agonists of the androgen receptor (AR) signaling pathway in the presence of an antagonist (AID 1259381); also: nearly all actives have a fitted effect of over 15% in size; also: potency is read from the fitted curve at half-maximal effect
Summary of the method: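 Plated MDA-kb2 cells (3,000/well) were pre-incubated 5hr, given nilutamide (3.0uM final) or buffer, then dosed with compounds in DMSO at 15 concentrations. Luciferase activity was quantified by luminescence after 16hr at 37C.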

[7] = biological target: Estrogen receptor (Homo sapiens) (UniProt P03372); experiment: qHTS assay to identify small molecule agonists of the estrogen receptor alpha (ER-alpha) signaling pathway in the presence of an antagonist (AID 1259383); also: top concentration of the series differs between compounds; nearly all actives have a fitted effect of over 15% in size
Summary of the method: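 Luminescent ERE-luciferase reporter, VM7Luc4E2 cells (endogenous ER-alpha); 10.0nM ICI-182,780 final; 15-point compound titration; 22hr at 37C; ONE-Glo, 30min RT.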

[8] = qHTS assay to identify small molecule antagonists of the estrogen receptor beta (ER-beta) signaling pathway - cell viability counter screen (AID 1259382; active = well fitted curve in the direction sought with a large enough effect in the repeat runs; an effect the other way counts as inactive or inconclusive; also: nearly all actives have a fitted effect of over 55% in size; also: potency is read from the fitted curve at half-maximal effect)
Summary of the method: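 CellTiter-Glo ATP luminescence measured after the LiveBLAzer read in the same wells; ER-beta-UAS-bla HEK293T cells, 16 hr compound treatment with 1nM 17-beta-estradiol agonist at 37C, 5% CO2.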

[9] = qHTS assay to identify small molecule agonists or antagonists of the thyroid stimulating hormone receptor (TSHR) signaling pathway - wild type cell line counter screen (AID 1259384)
Summary of the method: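 Counter screen in untransfected Hek293: compounds (15-point titration, triplicate) plus phosphodiesterase inhibitor Ro20-1724 added after 18 h plating; 30 min RT. Intracellular cAMP via competitive d2/cryptate immunoassay, 1 h incubation.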

[10] = biological target: Thyrotropin receptor (Homo sapiens) (UniProt P16473); experiment: qHTS assay to identify small molecule antagonists of the thyroid stimulating hormone receptor (TSHR) signaling pathway (AID 1259385); also: nearly all actives have a fitted effect of over 20% in size
Summary of the method: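 Antagonist mode: compound-treated TSHR-expressing HEK293 cells were stimulated with 1.5 ng/mL TSH (final) in presence of Ro20-1724 for 30 min at RT. HTRF cAMP detection after 1 h; each compound tested at 15 concentrations, triplicate.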

Chain of Estrogen receptor (Homo sapiens) (P03372 whole entry, looked up): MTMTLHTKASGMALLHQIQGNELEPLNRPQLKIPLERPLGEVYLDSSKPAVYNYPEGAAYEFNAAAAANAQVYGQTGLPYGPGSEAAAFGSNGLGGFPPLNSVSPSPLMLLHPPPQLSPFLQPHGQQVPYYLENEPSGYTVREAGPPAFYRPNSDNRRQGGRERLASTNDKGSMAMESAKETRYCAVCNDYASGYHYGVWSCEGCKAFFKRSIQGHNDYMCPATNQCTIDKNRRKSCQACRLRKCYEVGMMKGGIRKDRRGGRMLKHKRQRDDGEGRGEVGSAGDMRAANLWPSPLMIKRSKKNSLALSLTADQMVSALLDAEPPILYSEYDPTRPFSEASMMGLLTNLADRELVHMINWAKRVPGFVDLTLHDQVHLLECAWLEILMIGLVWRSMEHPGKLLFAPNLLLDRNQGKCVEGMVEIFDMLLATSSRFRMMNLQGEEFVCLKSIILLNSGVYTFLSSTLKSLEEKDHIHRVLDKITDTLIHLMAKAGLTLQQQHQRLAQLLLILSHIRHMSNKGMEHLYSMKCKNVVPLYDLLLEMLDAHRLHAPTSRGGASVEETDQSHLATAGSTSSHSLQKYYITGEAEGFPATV
Chain of Thyrotropin receptor (Homo sapiens) (P16473 whole entry, looked up): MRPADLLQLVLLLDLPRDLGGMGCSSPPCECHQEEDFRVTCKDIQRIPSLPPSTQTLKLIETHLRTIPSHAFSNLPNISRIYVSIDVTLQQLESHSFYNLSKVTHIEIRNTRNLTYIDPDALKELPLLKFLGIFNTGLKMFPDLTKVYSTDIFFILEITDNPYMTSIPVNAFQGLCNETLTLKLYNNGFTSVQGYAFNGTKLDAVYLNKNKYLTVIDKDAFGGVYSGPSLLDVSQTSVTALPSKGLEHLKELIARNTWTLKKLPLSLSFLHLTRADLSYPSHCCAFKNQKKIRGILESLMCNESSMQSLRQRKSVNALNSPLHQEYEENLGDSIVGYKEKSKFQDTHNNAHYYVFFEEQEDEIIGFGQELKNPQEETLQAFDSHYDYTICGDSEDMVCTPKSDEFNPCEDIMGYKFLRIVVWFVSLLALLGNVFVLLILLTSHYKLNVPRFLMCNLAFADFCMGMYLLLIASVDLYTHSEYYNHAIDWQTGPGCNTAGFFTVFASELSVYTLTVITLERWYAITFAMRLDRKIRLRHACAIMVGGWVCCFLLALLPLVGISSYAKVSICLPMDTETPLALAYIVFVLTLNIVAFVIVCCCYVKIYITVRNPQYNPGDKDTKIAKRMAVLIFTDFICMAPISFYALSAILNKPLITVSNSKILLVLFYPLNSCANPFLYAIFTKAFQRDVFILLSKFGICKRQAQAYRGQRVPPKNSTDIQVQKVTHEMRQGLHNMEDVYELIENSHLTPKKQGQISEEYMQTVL
Chain of Estrogen receptor beta (Homo sapiens) (Q92731 whole entry, looked up): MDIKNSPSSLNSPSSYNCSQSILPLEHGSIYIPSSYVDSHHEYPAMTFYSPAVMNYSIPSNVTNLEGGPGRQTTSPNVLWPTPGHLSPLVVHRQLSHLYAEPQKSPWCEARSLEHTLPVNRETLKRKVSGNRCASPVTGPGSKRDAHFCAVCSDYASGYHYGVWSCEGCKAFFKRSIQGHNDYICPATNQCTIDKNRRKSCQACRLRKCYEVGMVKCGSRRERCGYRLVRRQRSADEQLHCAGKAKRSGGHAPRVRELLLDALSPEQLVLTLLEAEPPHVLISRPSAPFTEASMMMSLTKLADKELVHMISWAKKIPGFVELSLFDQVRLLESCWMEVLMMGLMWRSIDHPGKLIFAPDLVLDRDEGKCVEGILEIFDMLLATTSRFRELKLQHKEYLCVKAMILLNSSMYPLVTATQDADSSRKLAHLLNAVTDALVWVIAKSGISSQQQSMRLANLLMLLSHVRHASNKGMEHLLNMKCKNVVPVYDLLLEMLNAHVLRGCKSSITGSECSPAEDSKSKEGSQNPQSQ
Chain of Androgen receptor (Homo sapiens) (P10275 whole entry, looked up): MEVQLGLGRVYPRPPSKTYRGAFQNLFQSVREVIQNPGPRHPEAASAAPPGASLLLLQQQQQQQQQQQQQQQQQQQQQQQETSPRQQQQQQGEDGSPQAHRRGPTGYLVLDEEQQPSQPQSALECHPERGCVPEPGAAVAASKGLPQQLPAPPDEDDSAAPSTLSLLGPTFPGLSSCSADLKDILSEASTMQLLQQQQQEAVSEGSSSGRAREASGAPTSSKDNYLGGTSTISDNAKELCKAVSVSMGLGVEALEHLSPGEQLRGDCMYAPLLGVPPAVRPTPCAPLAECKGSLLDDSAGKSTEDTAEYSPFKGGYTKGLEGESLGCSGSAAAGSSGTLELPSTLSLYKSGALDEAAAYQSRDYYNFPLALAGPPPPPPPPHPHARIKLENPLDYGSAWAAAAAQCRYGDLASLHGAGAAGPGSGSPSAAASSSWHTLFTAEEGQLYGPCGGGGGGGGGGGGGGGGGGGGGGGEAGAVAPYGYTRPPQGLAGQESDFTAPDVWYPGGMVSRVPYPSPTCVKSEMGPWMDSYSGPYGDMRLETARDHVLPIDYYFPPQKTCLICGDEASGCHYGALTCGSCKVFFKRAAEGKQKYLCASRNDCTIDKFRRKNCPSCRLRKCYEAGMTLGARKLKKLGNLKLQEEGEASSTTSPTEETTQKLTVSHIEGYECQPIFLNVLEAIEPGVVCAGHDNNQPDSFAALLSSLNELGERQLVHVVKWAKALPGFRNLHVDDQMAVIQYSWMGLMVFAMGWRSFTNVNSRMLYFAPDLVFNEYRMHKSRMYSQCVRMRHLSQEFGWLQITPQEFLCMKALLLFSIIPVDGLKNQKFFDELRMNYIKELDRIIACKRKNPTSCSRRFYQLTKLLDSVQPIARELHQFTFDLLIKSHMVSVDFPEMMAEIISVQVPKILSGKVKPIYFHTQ

Row | Structure (SMILES) | Potency [1] | Potency [2] | Potency [3] | Potency [4] | Potency [5] | Potency [6] | Potency [7] | Potency [8] | Potency [9] | Potency [10] | activation [2] | activation [6] | activation [7] | cAMP activity change [9] | activity change, negative = inhibition [10]
1 | CN(C)c1ccc(N)cc1 | 13.4 µM (active) | inactive | 23.7 µM (active) | 59.6 µM (active) | 11.9 µM (active) | inactive | inactive | – | – | – | – | – | – | – | –
2 | CC(Cc1ccc(OCC(=O)O)cc1)NCC(O)c1csc(C(F)(F)F)n1 (configuration not stated) | inactive | inactive | inactive | inactive | inactive | – | inactive | inactive | inactive | inactive | – | – | – | – | –
3 | Nc1ccccc1-c1ccccc1 | inactive | inactive | inactive | inactive | 48.3 µM (active) | – | inactive | inactive | inactive | inactive | – | – | – | – | –
4 | NC(=O)C(Cl)Cl | inactive | inactive | inactive | inactive | inactive | – | – | inactive | – | – | – | – | – | – | –
5 | CCNc1nc(NC(C)C(C)C)nc(SC)n1 (configuration not stated) | 4.86 µM (active) | inactive | inactive | inactive | inactive | – | inactive | inactive | – | – | – | – | – | – | –
6 | CN/C(=N\[N+](=O)[O-])NCc1cnc(Cl)s1 | inactive | inactive | inactive | inactive | inactive | – | inactive | inactive | – | – | – | – | – | – | –
7 | O=[N+]([O-])c1ccc(CCl)cc1 | inactive | inactive | inactive | inactive | inactive | – | inactive | inactive | inactive | inactive | – | – | – | – | –
8 | Nc1nc(N)nc(Cl)n1 | inactive | inactive | inactive | inactive | inactive | – | inactive | inactive | inactive | inactive | – | – | – | – | –
9 | C=Cc1cccc(CCl)c1 | inactive | inactive | inactive | inactive | inactive | – | inactive | inactive | inactive | inactive | – | – | – | – | –
10 | O=S(=O)(O)F | inactive | inactive | inactive | inactive | inactive | – | inactive | inactive | inactive | inactive | – | – | – | – | –
11 | COP(=S)(NC(C)C)Oc1ccc(C)cc1[N+](=O)[O-] (configuration not stated) | inactive | inactive | 30.6 µM (active) | inactive | inactive | – | inactive | inactive | inactive | inactive | – | – | – | – | –
12 | CC1(C)C(C=C(Cl)Cl)C1C(=O)OC(C#N)c1ccc(F)c(Oc2ccccc2)c1 (configuration not stated) | inactive | inactive | inactive | inactive | inactive | – | inactive | inactive | inactive | inactive | – | – | – | – | –
13 | CNC(=O)CSP(=O)(OC)OC | inactive | inactive | inactive | inactive | inactive | – | inactive | inactive | – | inactive | – | – | – | – | –
14 | [O]=[Cr][O][Cr]=[O] | inactive | inactive | inactive | inactive | inactive | – | – | inactive | – | – | – | – | – | – | –
15 | CCN(CC)CCN1C(=O)CN=C(c2ccccc2F)c2cc(Cl)ccc21 | inactive | inactive | inactive | inactive | inactive | – | inactive | inactive | – | inactive | – | – | – | – | –
16 | BrCC(Br)(Br)Br | inactive | inactive | inactive | – | inactive | inactive | – | – | – | – | – | – | – | – | –
17 | Oc1cc(Cl)c(Cl)c(Cl)c1Cl | 26.7 µM (active) | inactive | 13.4 µM (active) | 59.7 µM (active) | – | inactive | inactive | – | inactive | inactive | – | – | – | – | –
18 | COC(=O)c1ccccc1S(=O)(=O)NC(=O)Nc1nc(C)nc(OC)n1 | inactive | inactive | inactive | inactive | inactive | – | – | inactive | inactive | inactive | – | – | – | – | –
19 | O=Cc1ccccc1 | inactive | inactive | inactive | inactive | inactive | – | – | inactive | – | inactive | – | – | – | – | –
20 | C#CC1(O)CCCCC1 | inactive | inactive | inactive | inactive | inactive | – | – | – | inactive | inactive | – | – | – | – | –
21 | CSC1=N[C@@](C)(c2ccccc2)C(=O)N1Nc1ccccc1 | 2.43 µM (active) | inactive | 27.3 µM (active) | 30.6 µM (active) | – | – | – | inactive | – | – | – | – | – | – | –
22 | CCC[CH2][Sn]([CH2]CCC)([CH2]CCC)[O][Sn]([CH2]CCC)([CH2]CCC)[CH2]CCC | 0.212 µM (active) | – | – | 0.475 µM (active) | 1.06 µM (active) | – | – | 1.19 µM (active) | – | – | -9.06% [at 8.39 µM] | -10.6% [at 8.39 µM] | -15.3% [at 8.39 µM] | 1.6% [at 8.39 µM, stronger effect = higher value] | 0.334% [at 8.39 µM]
23 | O=C(N[C@@H]1N=C(c2ccccc2F)c2cccc3c2N(CC3)C1=O)c1cc2ccccc2[nH]1 | inactive | inactive | inactive | inactive | inactive | – | – | inactive | inactive | inactive | – | – | – | – | –
24 | CC1(C)[C@H](/C=C2\CCSC2=O)[C@@H]1C(=O)OCc1coc(Cc2ccccc2)c1 | 12.2 µM (active) | inactive | inactive | inactive | inactive | – | inactive | – | – | – | – | – | – | – | –
25 | CCOP(=O)(OCC)Oc1cc(C)nc(C(C)C)n1 | inactive | inactive | inactive | inactive | inactive | – | – | inactive | inactive | inactive | – | – | – | – | –
26 | C[C@]12CC[C@H]3[C@@H](CCC4=CC(=O)CC[C@@H]43)[C@@H]1CC[C@@H]2OC(=O)CCc1ccco1 | inactive | 2.66 µM (active) | – | inactive | inactive | 0.0237 µM (active) | – | inactive | inactive | – | – | – | – | – | –
27 | CCN(CC)CCc1c[nH]c2ccccc12 | 50.9 µM (active) | inactive | – | inactive | inactive | – | inactive | inactive | inactive | inactive | – | – | – | – | –
